Bioassay records: PubChem BioAssay, several laboratories
PfM18AAP inh = blocks P. falciparum M18 aspartyl aminopeptidase | 290,000 tested, 1.2% active | inhibition, % at 7.35 µM | recombinant PfM18AAP, H-Glu-NHMec fluorogenic cleavage | AID 1822;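 active = inhibition above the campaign mean inhibition over all tested compounds plus 3 SD, cut at about 28% in these data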
GC-B act = GC-B (human) receptor activation; P20594; HEK293-GC-B cells, CNP EC30, cGMP TR-FRET; 0% at EC30 CNP, 100% saturating CNP; activation, % at 10 µM; 370,000 tested, 0.11% active; AID 1920062;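 active = activation at 10 µM reaching about 35% in either raw or pattern-adjusted values, limit read from the data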
Target sequence (P20594 whole entry, looked up): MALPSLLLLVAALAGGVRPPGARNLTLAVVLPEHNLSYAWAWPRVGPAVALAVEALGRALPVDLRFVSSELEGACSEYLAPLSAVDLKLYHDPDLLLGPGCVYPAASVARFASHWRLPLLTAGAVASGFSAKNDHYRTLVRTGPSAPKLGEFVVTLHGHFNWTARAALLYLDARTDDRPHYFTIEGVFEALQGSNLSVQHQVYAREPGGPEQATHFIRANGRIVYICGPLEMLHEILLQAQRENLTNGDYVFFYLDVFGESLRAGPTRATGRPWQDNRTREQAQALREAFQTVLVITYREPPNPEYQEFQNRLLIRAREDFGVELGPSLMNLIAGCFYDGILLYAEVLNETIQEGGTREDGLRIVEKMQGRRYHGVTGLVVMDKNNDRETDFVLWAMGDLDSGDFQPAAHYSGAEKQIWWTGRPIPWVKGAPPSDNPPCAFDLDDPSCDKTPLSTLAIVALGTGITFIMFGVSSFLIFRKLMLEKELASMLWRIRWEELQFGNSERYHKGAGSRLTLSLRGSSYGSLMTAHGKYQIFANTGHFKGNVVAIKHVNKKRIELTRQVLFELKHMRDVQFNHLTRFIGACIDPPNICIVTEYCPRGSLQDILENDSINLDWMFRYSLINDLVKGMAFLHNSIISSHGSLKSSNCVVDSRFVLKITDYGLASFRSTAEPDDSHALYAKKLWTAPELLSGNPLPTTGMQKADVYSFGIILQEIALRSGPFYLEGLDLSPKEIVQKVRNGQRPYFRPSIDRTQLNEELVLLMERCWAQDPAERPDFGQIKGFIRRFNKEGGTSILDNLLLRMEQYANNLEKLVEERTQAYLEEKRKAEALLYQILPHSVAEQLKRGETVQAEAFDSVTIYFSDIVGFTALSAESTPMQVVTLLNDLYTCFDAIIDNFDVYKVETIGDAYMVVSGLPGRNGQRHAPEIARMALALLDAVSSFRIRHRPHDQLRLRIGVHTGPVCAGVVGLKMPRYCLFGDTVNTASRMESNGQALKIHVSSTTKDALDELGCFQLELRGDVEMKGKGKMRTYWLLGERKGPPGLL
PLCb3 inh = PLC-beta3 (human) inhibition, primary screen; Purified PLC-beta3, fluorogenic substrate, fluorescence; inhibition, % at 12.2 µM; 370,000 tested, 0.18% active; AID 720704; in the data active = inhibition above about 11%
Rce1 inhib = yeast Ras-converting enzyme inhibition; 290,000 tested, 0.27% active; calls only; Q03530; yeast membranes, quenched prenylated peptide cleavage fluorescence; AID 2563;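 active = fall in fluorescence gain of 50% or more versus controls, with final raw signal at or below 3038400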
PLCg1 inh = inhibitors of human phospholipase C gamma1; purified PLC-gamma1, fluorogenic substrate, fluorescence; 370,000 tested, 0.84% active; AID 720700; inhibition, % at 12.2 µM; P19174; in the data active = inhibition above about 9.5%
GC-A act = GC-A (human) enzyme activation. HEK293 GC-A cells, cGMP TR-FRET, EC30 ANP; 0% at EC30 ANP, 100% saturating ANP. activation, % at 10 µM. 370,000 tested, 0.14% active. AID 1671463; in the data active = activation above about 40%
Each line names hits and unclear results; the compound was inactive in the other large screens. In the library only some 2.2% were active in any assay of this set; here they are far more common.

N#C/C(=C\c1ccccc1)C(=O)N(c1ccccn1)C1CCCCC1	none
O=[N+]([O-])c1cc(S(=O)(=O)NCc2ccco2)ccc1NN=Cc1ccccn1	none (no result: PfM18AAP inh, Rce1 inhib)
CC(C)c1nc(N(C)S(C)(=O)=O)nc(-c2ccc(F)cc2)c1/C=C/[C@H](O)C[C@@H](O)CC(=O)O	none (no result: PfM18AAP inh, Rce1 inhib)
COc1ccc(-c2ccc(OC)c([C@H]3[C@H]4C=CC[C@@H](C)[C@@H]4C(=O)N3Cc3ccccc3)c2)cc1	none (no result: PfM18AAP inh)
CCCOC(=O)CSc1nnc(-c2ccc(Cl)cc2Cl)o1	GC-A act 63
COC(=O)[C@H]1C[C@@H](c2ccccc2)[C@H](C)C1(C)C	none (no result: PfM18AAP inh, Rce1 inhib)
CCOC(=O)c1sc(NC(=O)C2CCCO2)c(C(=O)OC)c1C (stereo not given)	none (no result: GC-B act, PLCb3 inh, Rce1 inhib, PLCg1 inh, GC-A act)
COC(=O)[C@H]1C[C@@]2(CC=C(C)C)c3ccccc3N(C(=O)OC(C)(C)C)[C@H]2N1C(=O)OC(C)(C)C	none (no result: PfM18AAP inh, Rce1 inhib)
CCOc1ccc(-n2c(SCC(=O)Nc3cc(C)on3)nc3c([nH]c4ccccc43)c2=O)cc1	GC-A act 71
COc1ccccc1-c1coc2c(CN3CCN(C)CC3)c(O)ccc2c1=O	Rce1 inhib active
COC(=O)C(NC(=O)c1ccc(F)cc1)(Nc1nc(C)cs1)C(F)(F)F (stereo not given)	none
C=CCNC(=O)CN(C(=O)Cc1ccc(Cl)cc1)c1cccc(Br)c1	none (no result: PfM18AAP inh, Rce1 inhib)
COc1ccc(NC(=O)CSc2nnc(-c3ccco3)c(-c3ccco3)n2)cc1OC	PfM18AAP inh 31
Cc1cc(N2CCN(CC(C)(C)O)C[C@H]2C)ccc1N1CCN(Cc2ccccc2)[C@H](C)C1	none (no result: PfM18AAP inh, Rce1 inhib)
CCn1cnc2c1c(=O)n(Cc1cccc([N+](=O)[O-])c1)c(=O)n2Cc1ccccc1	GC-B act 41
CCOC(=O)[C@]12CCCCC/C=C\1N(CCc1ccc(Cl)cc1)C(=O)[C@H]2CC(=O)N1CCN(C(=O)C2CC2)CC1	none (no result: PfM18AAP inh, Rce1 inhib)
O=C(CN1CCC(NC(=O)c2ccc(Br)cc2)CC1)NCc1cccs1	Rce1 inhib active
CN1Cc2nnn(Cc3ccccc3)c2-c2cc(N3CCCCC3)ccc2S1(=O)=O	none (no result: PfM18AAP inh, Rce1 inhib)
CC1C(=O)N(Cc2cn(CCC3OCCCO3)nn2)CCS(=O)(=O)N1Cc1ccc(-c2ccccc2)cc1 (stereo not given)	none (no result: PfM18AAP inh, Rce1 inhib)
NC(=O)c1ccc2c(=O)c(O)c(-c3cc(Cl)c(N)c(Cl)c3)[nH]c2c1	PfM18AAP inh 51
COc1ccc(C(C[N+](=O)[O-])C2(c3ccc(OC)c(OC)c3)C(=O)c3ccccc3C2=O)cc1 (stereo not given)	PfM18AAP inh 35 (no result: GC-B act, PLCb3 inh, PLCg1 inh, GC-A act)
CCN(C(=O)C1CCCN1S(=O)(=O)c1cccnc1)c1ccccc1 (stereo not given)	none (no result: PfM18AAP inh, Rce1 inhib)
O=C(CSc1nnc(-c2ccco2)c(-c2ccco2)n1)Nc1ccccc1	PfM18AAP inh 32
O=C(Nc1ccon1)c1ccc(F)c(S(=O)(=O)N2CCCCC2)c1	none
O=C1c2cccc3cccc(c23)C(=O)N1/N=C/c1ccc(O)cc1O	none
CCn1cnc2c1c(=O)n(Cc1csc(-c3ccccc3)n1)c(=O)n2Cc1ccccc1	GC-B act 51 (no result: Rce1 inhib)
CCCCOCCCNC(=O)C[C@H]1C[C@@]2(C(=O)OC)C(=C[C@H](C(C)(C)C)O[C@@H]2C)N(Cc2cccc3ccccc23)C1=O	none (no result: PfM18AAP inh, Rce1 inhib)
Cc1ccc2nc(CN(C)C(=O)[C@H](CCc3ccccc3)NC(=O)[C@H]3O[C@@H](n4cnc5c(N)ncnc54)[C@H](O)[C@@H]3O)[nH]c2c1	none (no result: PfM18AAP inh, Rce1 inhib)
C[C@@H]1OCN(C)[C@H]2C[C@H]3c4[nH]c5cccc(-c6ccccc6)c5c4CCN3C[C@@H]12	none (no result: PfM18AAP inh, Rce1 inhib)
COc1ccc(C2C(C(=O)N3CCN(c4ccccc4Cl)CC3)CC(=O)N2c2ccc(OC)cc2)cc1 (stereo not given)	none (no result: PfM18AAP inh, Rce1 inhib)
CC1(Cc2ccc(C(F)(F)F)nc2)C(=O)Nc2cc(-c3ccccc3Cl)ccc21 (stereo not given)	GC-A act 42 (no result: PfM18AAP inh, Rce1 inhib)
CCOC(=O)C1=C(C)N(CCCC(=O)O)C(=O)NC1c1ccccc1OC(=O)c1cccs1 (stereo not given)	Rce1 inhib active (no result: PfM18AAP inh)
O=S1(=O)c2ccc(Br)cc2OC[C@H](Cc2ccccc2)N1Cc1cn(Cc2ccc(Br)cc2)nn1	none (no result: PfM18AAP inh, Rce1 inhib)
N/C(=N\OC(=O)c1ccc(Cl)c([N+](=O)[O-])c1)c1ccccc1	GC-A act 46
O=C(/C=C/c1ccc(F)cc1)c1cc(Br)ccc1O	none
O=C(OC1CCOC1=O)c1cc(-c2cccs2)nc2ccccc12 (stereo not given)	GC-A act 51
C/C(=N\NC(=O)c1cccc(N/N=C(\C)c2ccco2)c1)c1ccco1	none
CC1(C)C=C2C(N(CC3CC3)C(=N)N2C(=O)OCc2ccccc2)n2c(=O)n(-c3ccccc3)c(=O)n21 (stereo not given)	none (no result: PfM18AAP inh, Rce1 inhib)
CC(=O)c1c(C(C)=O)c(C)n(-c2ccc(O)cc2)c1C	none (no result: Rce1 inhib)
O=C(NC1CC1)c1ccc2c(c1)N(Cc1ccccc1)CCS2	Rce1 inhib active
CC(C)(NO)/C(=N/O)c1cccs1	PLCb3 inh 12
Cc1c(N=C2N=C(NC(=O)Nc3ccc(Cl)cc3)c3ccccc32)c(=O)n(-c2ccccc2)n1C	GC-A act 76
Cc1ccccc1C(=O)N[C@H](C(=O)N1CCC[C@H]1C(=O)NCCc1ccccc1Cl)C1CCCCC1	none (no result: PfM18AAP inh, Rce1 inhib)
CCOC(=O)CS(=O)(=O)c1nc(-c2ccccc2)cc(C(F)(F)F)n1	GC-A act 54
CC(C)(C)c1ccc(S(=O)(=O)N2CCC(C(=O)N3CCN(C4CCCCC4)CC3)CC2)cc1	none (no result: PfM18AAP inh, Rce1 inhib)
COc1ccc(C(C[N+](=O)[O-])c2c(-c3ccccc3)cc3ccccn23)cc1OC (stereo not given)	none
CS(=O)(=O)c1nc(-c2ccc(F)cc2)cc(C(F)(F)F)n1	GC-A act 72 (no result: Rce1 inhib)
COc1cc(N2CCCC2)c(OC)cc1/C=C1/NC(=S)NC1=O	PfM18AAP inh 28.5
Cc1cccc(NS(=O)(=O)c2ccc(C)c(C(=O)OCC(=O)Nc3cc(C)on3)c2)c1	Rce1 inhib active
Oc1ccc(N=Cc2ccc(O)c(O)c2)cc1	PfM18AAP inh 46 (no result: GC-B act, PLCb3 inh, PLCg1 inh, GC-A act)
CCC[C@H]1[C@@H](NC(=O)c2ccc(C)cc2)CC[C@@]23CCCN2C(=O)CCC[C@@H]13	none (no result: PfM18AAP inh, Rce1 inhib)
CCCOC(=O)c1c(NC(=O)C2CCCO2)sc(C(=O)OC)c1C (stereo not given)	PfM18AAP inh 39.5
CCOC(=O)C[C@H]1c2ccccc2S(=O)(=O)N1Cc1cc(OC)c(OC)c(OC)c1	Rce1 inhib active (no result: PfM18AAP inh)
COc1ccc(/C=N/NC(=O)c2ccc(C)cc2)cc1CN1CCN(c2ccc(F)cc2)CC1	none (no result: PLCb3 inh, PLCg1 inh)
O=C1SC(SC(=Nc2ccccc2)Nc2ccccc2)C(=O)N1c1ccccc1 (stereo not given)	PLCb3 inh 14
COC(C/C=C/[C@H](O)[C@@H](C)OCc1ccccc1)OC	Rce1 inhib active (no result: PfM18AAP inh)
CC(C)C[C@@H](CN1CCC[C@@H]1CN1C(=O)C(=O)NC[C@@H]1Cc1ccccc1)N1C[C@H](Cc2ccccc2)N(CC2CCCCCC2)C(=O)C1=O	PLCb3 inh 13 (no result: PfM18AAP inh, Rce1 inhib)
Cc1ccc(C)c(/C=N/Nc2nc3ccccc3c(=O)n2O)c1	PfM18AAP inh 31
CNC[C@H](CC1CCCCC1)NC[C@H](Cc1ccccc1)NCCC12CC3CC(CC(C3)C1)C2	PLCg1 inh 10.0
O=C(Nc1ccc2nc(-c3ccco3)c(-c3ccco3)nc2c1)NC1CC1	PfM18AAP inh 29 (no result: GC-B act, PLCb3 inh, PLCg1 inh, GC-A act)
O=C1N(Cc2ccccc2)c2ccccc2C12CCCc1oc(CCc3ccccc3)nc12 (stereo not given)	none (no result: PfM18AAP inh, Rce1 inhib)
CC1C(=O)N(Cc2cn(CCC3OCCCO3)nn2)CCS(=O)(=O)N1Cc1ccc(-c2ccc(Cl)cc2)cc1 (stereo not given)	GC-A act 50 (no result: PfM18AAP inh, Rce1 inhib)
O=C(O)CSc1cc(NS(=O)(=O)c2ccc(Cl)cc2)c2ccccc2c1O	none
CCCCNC(=S)NNC(=O)CCn1cc(C)cn1	Rce1 inhib active
CCn1cnc2c1c(=O)n(CC(=O)NCc1ccccc1)c(=O)n2Cc1ccccc1	none
